Measured values as given in PubChem BioAssay (NCI).
This is part of a sample that, as a whole, favours compounds with a hit. Of some 83,000 tested, about 20% had one in any assay.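 Treatment: one concentration, 48 hours, 96-well format. Scoring: percent growth, with anything below 10 considered active.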 A number with no mark means an inactive call. Calls of active or inactive are those of the source.

What was measured:
Assay in all cases: NCI-60 one-dose screen, 48 h (100 = growth as untreated, 0 = no growth, -100 = all killed)
Settings in all cases: 10 µM
NCI-H23 lung = test system: NCI-H23 lung
NCI-H226 lung = test system: NCI-H226 lung
NCI-H322M lung = test system: NCI-H322M lung
HOP-62 NSCLC = test system: HOP-62 NSCLC
NCI-H460 lung = test system: NCI-H460 lung
HOP-92 NSCLC = test system: HOP-92 NSCLC
NCI-H522 lung = test system: NCI-H522 lung
A549/ATCC NSCLC = test system: A549/ATCC NSCLC
786-0 renal = test system: 786-0 renal
DU-145 prostate = test system: DU-145 prostate
K-562 leukemia = test system: K-562 leukemia
MALME-3M melanoma = test system: MALME-3M melanoma
MDA-MB-231 breast = test system: MDA-MB-231 breast
RXF 393 renal = test system: RXF 393 renal
SF-268 CNS = test system: SF-268 CNS
SF-295 CNS = test system: SF-295 CNS
SF-539 CNS = test system: SF-539 CNS
UACC-257 melanoma = test system: UACC-257 melanoma
M14 melanoma = test system: M14 melanoma
COLO 205 colon = test system: COLO 205 colon

Compound | growth (NCI-H23 lung) | growth (NCI-H226 lung) | growth (NCI-H322M lung) [%] | growth (HOP-62 NSCLC) | growth (NCI-H460 lung) | growth (HOP-92 NSCLC) | growth (NCI-H522 lung) | growth (A549/ATCC NSCLC) | growth (786-0 renal) | growth (DU-145 prostate) | growth (K-562 leukemia) | growth (MALME-3M melanoma) | growth (MDA-MB-231 breast) | growth (RXF 393 renal) | growth (SF-268 CNS) | growth (SF-295 CNS) | growth (SF-539 CNS) | growth (UACC-257 melanoma) | growth (M14 melanoma) | growth (COLO 205 colon)
COc1ccc(COC(=O)CC(C)C)cc1 | 93.1% | 95.1% | 101 | 106% | 108% | 99% | 79.1% | 89.5% | 94.4% | 107% | 96.1% | 100% | 106% | 101% | 93% | 97.1% | 96.1% | 87.7% | 99.6% | 
Cc1ccc(C(=O)O)c(N)c1C | 94.4% | 98.6% | 96.1 | 90.2% | 108% | 98.8% | 87.3% | 111% | 103% | 101% | 92.1% | 85.7% | 118% | 111% | 95.9% | 92.6% | 103% | 108% | 96.4% | 
COc1ccc(Cn2cc3c(c2-c2cc(OC)c(OC)c(OC)c2)CCc2cnoc2-3)cc1[N+](=O)[O-] | 26.1% | 47.5% | 26.7 | 56.6% | 7.93% (active) | 64% | 46.2% | 34% | 34.3% | 10.1% | 15.3% |  | 25.6% | 10.5% | 47.6% | -15.3% (active) | -10.5% (active) | 78.1% | 11.4% | 1.15% (active)
COc1ccc(C2CC(c3ccc(-c4ccccc4)cc3)=NN2c2ccc(S(N)(=O)=O)cc2)cc1 (configuration not stated) | 80.9% | 74.9% | 68.5 | 90.8% | 41.9% | 35.6% | 40.3% | 47.3% | 92.1% | 83.2% | 52.7% | 95.8% | 69.6% | 73.3% | 68% | 86.5% | 98.7% | 82.7% | 89.6% | 
Cc1ccc(Cl)cc1Nc1nc(C(F)(F)F)ccc1C(=O)N/N=C/c1c(Cl)cccc1Cl | 6.65% (active) | -40.5% (active) | 17.8 | 7.32% (active) | -0.639% (active) | -31% (active) | -16.7% (active) | -9.23% (active) | -32.6% (active) | 2.91% (active) | 6.49% (active) |  | -12.2% (active) | -53.7% (active) | -7.33% (active) | -17.7% (active) | -17% (active) | -27.3% (active) | 11.3% | -51.5% (active)
COc1cc(/C=C/C(=O)c2cc(-c3ccc(C(F)(F)F)cc3)ccc2O)cc(OC)c1OC | 64.3% | 84.1% | 82.1 | 98.7% | 56.5% | 63.1% | 40.8% | 81.4% | 80.3% | 81% | 41% |  | 61.3% | 61% | 76.2% | 78.1% | 92.3% | 82.5% | 81.8% | 71.6%
COc1cc2c3c(cccc3c1)C(=O)N(CCN1CCCC1)C2=O | 32.5% | 0.818% (active) | 13.6 | 25.7% | -22% (active) | -8.44% (active) | -11% (active) | 6.08% (active) | 36.1% | 15.1% | 4.01% (active) | -21.7% (active) | 29.1% | 10.9% | 28.2% | 40.2% | 30.1% | -10.4% (active) | 25.7% | 
COc1ccc(S(=O)(=O)Nc2cc(/C=C\c3cc(OC)c(OC)c(OC)c3)ccc2OC)cc1 | 27.6% | 11.8% | 23.8 | 48.7% | 5.27% (active) | 12.7% | -27.9% (active) | 18% | 19% | -12.8% (active) | 11.1% | 50% | 7.83% (active) | 16.4% | 9.24% (active) | 13% | -13% (active) | 47.7% | 8.41% (active) | 
